Screening data as filed in PubChem.
Rows were chosen to be rich in hits. Some 2.8% of all compounds tested hit in one or more screens of this group.
Shn3 inh set2 = inhibitors of Schnurri-3 3'UTR reporter in osteoblasts. 360,000 tested, 0.52% active. inhibition, % at 12.5 µM. AID 588674. Clone20 osteoblast Shn3 3'UTR firefly luciferase, 24 h;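 active = mean inhibition of at least 75% with every replicate also reaching 75%; inconclusive = mean inhibition at least 75% but some replicate below; inactive = mean inhibition below 75%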;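 also: 0% = median of neutral control wells and 100% = pilot-screen positive control compound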
HIF-2a inh = inhibitors of HIF-2a | 360,000 tested, 0.72% active | 786-0 RCC cells HIF-2a reporter, luciferase luminescence, overnight | AID 624352 | inhibition, % at 18.8 µM;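 active = inhibition of the luminescence signal of 40% or more relative to plate controls, in a single-dose primary screen at 18.75 µM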
PAX8 reporter = inhibitors of PAX8 transcriptional activity in RMG-I cells | inhibition, % at 12.6 µM | 360,000 tested, 1.2% active | AID 652154 | RMG-I TPO-luciferase reporter, SteadyGlo, 24 h;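 active = mean replicate inhibition at least 60% with every replicate also reaching 60%; inconclusive = only one of the two criteria is met; inactive = mean below 60% and not all replicates reaching 60%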;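 also: luciferase light reporting Pax8 driven TPO promoter activity; plate controls were median of neutral control wells for no effect and mitoxantrone controls for full effect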
EBV LMP1 NFkB = reduces LMP1-driven NF-kappaB luciferase signal. LMP1-induced NF-kappaB luciferase reporter cells, luminescence. 350,000 tested, 0.69% active. inhibition, % at 12.5 µM; in the data active = inhibition above about 41%; inconclusive = no clear call, values can overlap the other calls;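 also: 0% = neutral control wells and 100% = reference inhibitor control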
TRPM1 prom inh = inhibitors of MITF-driven TRPM1 promoter in melanoma cells; AID 488899; SK-MEL-5 TRPM1 promoter luciferase, 24 h; inhibition, % at 12.5 µM; 330,000 tested, 0.83% active;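 active = mean inhibition across replicates of 60% or more, whatever share of single replicates reaches that level; inconclusive = some that reach 60%, reason not given; inactive = mean inhibition across replicates below 60%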
Peg3 prom inh = inhibitors of Peg3 promoter. HeLa PEG-Prom luciferase reporter, luminescence, overnight. inhibition, % at 20 µM. 360,000 tested, 1.7% active;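 active = inhibition of at least 50% at 20 µM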
An asterisk follows results filed as active; ? = inconclusive; / = no result shown.

SMILES	Shn3 inh set2	HIF-2a inh	PAX8 reporter	EBV LMP1 NFkB	TRPM1 prom inh	Peg3 prom inh
O=C1NC2C(=CC(O)C(O)C2O)c2cc3c(cc21)OCO3 (configuration not stated)	90*	35	123*	78*	67*	98*
CCN(CC)C(=O)COc1cc(C)cc2oc(=O)c3c(c12)CCCC3	-2	1	82*	3	0	24
Cc1nc2ccccc2c(=O)n1-c1cc([N+](=O)[O-])cc([N+](=O)[O-])c1	10	4	1	4	45	3
c1cc(OCCN2CC2)ccn1	-11	1	-18	-3	3	-1
CC=Cc1ccc2n(c1=O)C[C@H]1[C@H](CO)[C@@H](C(=O)O)[C@@H]2N1S(=O)(=O)c1ccccc1C (mixture of isomers)	/	/	-8	/	/	/
COc1ccc(OC(=O)N(C)C[C@@H]2OCc3ccccc3-c3c(n(C)c4ccccc34)C(=O)N([C@@H](C)CO)C[C@@H]2C)cc1	/	/	17	/	/	/
CCOc1ccc(N2C(=O)/C(=C/c3ccco3)C(=O)NC2=S)cc1	-8	21	/	-3	7	31
CN1CCN(C(=O)COc2ccc(-c3nc4ccccc4s3)cc2)CC1	20	38	/	59*	15	-27
CCN(CC)c1ccc(CNCCc2ccc(F)cc2)cc1	16	21	2	-20	0	64*
O=C1NC(=O)N(c2ccccc2)C(=O)/C1=C\C=C\c1ccccc1	61	82*	-6	-38	74*	61*
Cn1nc(-c2ccc(OCC(=O)N3CCN(Cc4ccccc4)CC3)cc2)c2ccccc2c1=O	89*	10	/	21	10	37
O=[N+]([O-])c1ccc(N2CCNCC2)cc1N1CCCCC1	-8	-1	83*	-5	6	19
C#C[C@]1(O)CC[C@H]2[C@@H]3CCC4=CC(=O)CC[C@]4(C)[C@H]3CC[C@@]21C	6	-4	-1	81*	-11	3
CC[C@H]1C=C(C(=O)N[C@@]2(C(=O)O)C[C@H]2CC)[C@H]2CCC(=O)[C@H]2C1	/	/	-10	/	/	/
N#Cc1cccc(-c2ccc([C@H]3[C@@H](CO)N4CCCCN(C(=O)Cc5ccncc5)C[C@@H]34)cc2)c1	/	/	14	/	/	/
N#Cc1cccc(-c2ccc([C@H]3[C@H](CO)N4CCCCN(C(=O)Cc5ccncc5)C[C@@H]34)cc2)c1	/	/	0	/	/	/
COC(=O)[C@H]1[C@H](CO)[C@H]2Cn3c(ccc(C4=CCCCC4)c3=O)[C@@H]1N2C(=O)CC1CC1	/	/	6	/	/	/
CCOC(=O)c1cccc(-[n+]2c(-c3ccccc3)cc(-c3ccccc3)cc2-c2ccccc2)c1	-2	-9	89*	5	68*	27
CSc1cccc(NP2(=O)OCC(C)([N+](=O)[O-])CO2)c1 (configuration not stated)	61	2	-23	62*	-4	-3
Cc1ccc(Cn2cc(C=O)c3ccccc32)cc1	16	36	19	36	-2	63*
Cc1cccc(S(=O)(=O)N2[C@@H]3c4ccc(-c5cccc(F)c5)c(=O)n4C[C@H]2[C@H](CO)[C@H]3C(=O)O)c1	/	/	-9	/	/	/
CCC(=O)O[C@H]1CC[C@H]2[C@@H]3CCC4=CC(=O)CC[C@]4(C)[C@H]3CC[C@]12C	13	11	/	87*	2	53*
COC(=O)[C@H]1[C@H](CO)[C@H]2Cn3c(ccc(-c4cccc(F)c4)c3=O)[C@@H]1N2Cc1cccnc1	/	/	-33	/	/	/
C[C@@H]1O[C@@H](O[C@H]2C[C@@H](O)[C@]3(CO)[C@H]4[C@H](O)C[C@]5(C)[C@@H](C6=CC(=O)OC6)CC[C@]5(O)[C@@H]4CC[C@]3(O)C2)[C@H](O)[C@H](O)[C@H]1O	5	88*	/	80*	70*	103*
O=C(O)[C@H]1[C@H](CO)[C@H]2Cn3c(ccc(-c4ccncc4)c3=O)[C@@H]1N2C(=O)C1CC1	/	/	-4	/	/	/
SMILES	Shn3 inh set2	HIF-2a inh	PAX8 reporter	EBV LMP1 NFkB	TRPM1 prom inh	Peg3 prom inh
CN1C(=O)/C(=C\c2ccc(Br)s2)C(=O)NC1=S	20	13	29	0	58	20
COC(=O)[C@H]1[C@H](CO)[C@H]2Cn3c(ccc(C4=CCCCC4)c3=O)[C@@H]1N2Cc1ccccc1OC	/	/	3	/	/	/
CCCCCn1c(=O)c(C(=O)Nc2ccccn2)c(O)c2ccccc21	71	14	19	15	4	20
Clc1cccc(N2Cc3cc(-c4ccccc4)ccc3-n3nncc3C2)c1	51	11	-3	/	/	101*
CCCCCCn1c(=O)c(C(=O)Nc2cnccn2)c(O)c2ccccc21	13	14	11	26	73*	32
COc1ccc2c(c1)/C(=C/c1cnc[nH]1)C(=O)N2	-10	-102	79*	88*	35	100*
O=[N+]([O-])c1ccc(N2CCOCC2)c2cccnc12	-1	11	-9	5	12	18
O=C(Cc1cccnc1)N1CCCCN2[C@H](C1)[C@H](c1ccc(C#CC3CC3)cc1)[C@@H]2CO	/	/	-11	/	/	/
C[C@H]1CCC/C=C/[C@@H]2C[C@H](O)C[C@H]2[C@@H](O)/C=C/C(=O)O1	88*	39	119*	-49	89*	59*
COC(=O)C[C@]1(C(=O)OC)CN(C#N)N(c2ccc(Cl)cc2)C12c1ccccc1-c1ccccc12	97*	85*	109*	90*	96*	103*
COc1ccc(C#Cc2ccc([C@@H]3[C@H](CO)N4CCCCN(C(=O)Cc5ccccc5)C[C@@H]34)cc2)cc1	/	/	-3	/	/	/
CCCC#Cc1ccc([C@H]2[C@H](CO)N3CCCCN(C(=O)Cc4ccccn4)C[C@@H]23)cc1	/	/	-5	/	/	/
Fc1ccc(C(OCCN2CCN(CCCc3ccccc3)CC2)c2ccc(F)cc2)cc1	87*	-7	?	30	42	67*
O=S1(=O)N(CCN2CC=C(c3c[nH]c4cc(F)ccc34)CC2)c2cccc3c2N1CCC3	0	23	85*	0	15	19
CCCC#Cc1ccc([C@H]2[C@@H](CO)N3CCCCN(C(=O)Cc4ccccn4)C[C@H]23)cc1	/	/	5	/	/	/
N#CC1(c2ccccc2)CCN(C2CC(=O)N(c3ccc(F)cc3)C2=O)CC1 (configuration not stated)	8	21	-1	5	-2	18
c1ccc2c(c1)[nH]c1cnccc12	9	9	-13	-5	-5	-2
COc1ccc(-c2ccc3c(c2)CN(c2cccc(Cl)c2)Cc2cnnn2-3)cc1	-28	-48	4	/	/	-32
CC(C)c1ccc(N2C(=O)NC(=O)/C(=C/C=C/c3ccco3)C2=O)cc1	30	17	-23	-28	99*	74*
